# Laboratory results reported in the supplement of paper PMC6089552.
# Among all 3,200 compounds or so, about 300 (9.4%) showed activity. For the sample, actives were picked, then their nearest neighbours and some compounds at random. Unmarked numbers belong to inactive results.
# Tested on: A673/TR/shEF
# Assay: cell viability (LOESS-normalised, relative to median of negative controls) (log2 ratio); higher = more viable cells (less compound effect), active = hit call of the paper (over 3 MAD below the median)
# Conditions: treatment time: 72 h
# Method in brief: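 Doxycycline, present or absent from 24 h before compounds, was used to induce EWS-FLI1 shRNA knockdown in A673/TR/shEF Ewing sarcoma cells at 1,500 per well in 384-well plates. Cells then received library compounds at two or more concentrations, or DMSO controls, for three days. Viability was measured by CellTiter-Glo luminescence on an Envision reader, and per-plate LOESS correction, division by the negative-control median and log2 transformation followed.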
# [1] = 0.103 µM, library screen: screen3, EWS-FLI1 expression: high (no doxycycline)
# [2] = 0.103 µM, library screen: screen3, EWS-FLI1 expression: low (doxycycline-induced shRNA knockdown)
# [3] = 0.308 µM, library screen: screen3, EWS-FLI1 expression: high (no doxycycline)
# [4] = 0.308 µM, library screen: screen3, EWS-FLI1 expression: low (doxycycline-induced shRNA knockdown)
# [5] = 0.926 µM, library screen: screen3, EWS-FLI1 expression: high (no doxycycline)
# [6] = 0.926 µM, library screen: screen3, EWS-FLI1 expression: low (doxycycline-induced shRNA knockdown)
# [7] = 2.8 µM, library screen: screen3, EWS-FLI1 expression: high (no doxycycline)
# [8] = 2.8 µM, library screen: screen3, EWS-FLI1 expression: low (doxycycline-induced shRNA knockdown)
# [9] = 8.3 µM, library screen: screen3, EWS-FLI1 expression: high (no doxycycline)
# [10] = 8.3 µM, library screen: screen3, EWS-FLI1 expression: low (doxycycline-induced shRNA knockdown)
# [11] = 25 µM, library screen: screen3, EWS-FLI1 expression: high (no doxycycline)
# [12] = 25 µM, library screen: screen3, EWS-FLI1 expression: low (doxycycline-induced shRNA knockdown)
# [13] = 0.25 µM, library screen: screen1, EWS-FLI1 expression: high (no doxycycline)
# [14] = 0.25 µM, library screen: screen1, EWS-FLI1 expression: low (doxycycline-induced shRNA knockdown)
# [15] = 2.5 µM, library screen: screen1, EWS-FLI1 expression: high (no doxycycline)
# [16] = 2.5 µM, library screen: screen1, EWS-FLI1 expression: low (doxycycline-induced shRNA knockdown)
# [17] = 0.25 µM, library screen: screen2, EWS-FLI1 expression: high (no doxycycline)
# [18] = 0.25 µM, library screen: screen2, EWS-FLI1 expression: low (doxycycline-induced shRNA knockdown)
# [19] = 2.5 µM, library screen: screen2, EWS-FLI1 expression: high (no doxycycline)
# [20] = 2.5 µM, library screen: screen2, EWS-FLI1 expression: low (doxycycline-induced shRNA knockdown)
compound,measurement,setting,value
C[C@]12CC[C@H]3[C@@H](CCC4=CC(=O)CC[C@@]43C)[C@@H]1CC[C@@H]2OC(=O)CCC1CCCC1,cell viability (log2),[1],-0.000785
same,cell viability (log2),[2],0.011
same,cell viability (log2),[3],0.0351
same,cell viability (log2),[4],0.0268
same,cell viability (log2),[5],0.0442
same,cell viability (log2),[6],0.0219
same,cell viability (log2),[7],0.0558
same,cell viability (log2),[8],0.00975
same,cell viability (log2),[9],0.0577
same,cell viability (log2),[10],0.0516
same,cell viability (log2),[11],0.0518
same,cell viability (log2),[12],0.0747
CC(N)Cc1ccc(O)cc1 (configuration not stated),cell viability (log2),[13],0.0594
same,cell viability (log2),[14],0.0957
same,cell viability (log2),[15],0.092
same,cell viability (log2),[16],0.0198
COC[C@H]1OC(=O)c2coc3c2[C@@]1(C)C1=C(C3=O)[C@@H]2CCC(=O)[C@@]2(C)C[C@H]1OC(C)=O,cell viability (log2),"0.025 µM, library screen: screen1, EWS-FLI1 expression: high (no doxycycline)",0.254
same,cell viability (log2),"0.025 µM, library screen: screen1, EWS-FLI1 expression: low (doxycycline-induced shRNA knockdown)",0.0235
same,cell viability (log2),[13],0.137
same,cell viability (log2),[14],-0.0412
same,cell viability (log2),[17],0.179
same,cell viability (log2),[18],0.0105
same,cell viability (log2),[15],-0.356 (active)
same,cell viability (log2),[16],-0.0837
same,cell viability (log2),[19],-0.0237
same,cell viability (log2),[20],0.0148
same,cell viability (log2),"25 µM, library screen: screen1, EWS-FLI1 expression: high (no doxycycline)",-0.711 (active)
same,cell viability (log2),"25 µM, library screen: screen1, EWS-FLI1 expression: low (doxycycline-induced shRNA knockdown)",-0.309 (active)
CCCN1CCC[C@@H](c2cccc(C#N)c2)C1,cell viability (log2),[17],0.21
same,cell viability (log2),[18],0.0529
same,cell viability (log2),[19],0.222
same,cell viability (log2),[20],0.141
CC1(C)C2C[C@@H](O)[C@]3(C)C(CC[C@@]4(C)[C@H](c5ccoc5)CC5OC543)[C@@]2(C)[C@@H](O)C[C@H]1O (some centres not stated),cell viability (log2),[13],0.0938
same,cell viability (log2),[14],0.113
same,cell viability (log2),[15],0.107
same,cell viability (log2),[16],0.116
CCCN(CCC)c1c([N+](=O)[O-])cc(C(F)(F)F)cc1[N+](=O)[O-],cell viability (log2),[13],-0.0384
same,cell viability (log2),[14],0.0507
same,cell viability (log2),[15],0.104
same,cell viability (log2),[16],0.107
CCOC(=O)NC1=C(N2CC2)C(=O)C(NC(=O)OCC)=C(N2CC2)C1=O,cell viability (log2),"0.025 µM, library screen: screen2, EWS-FLI1 expression: high (no doxycycline)",-0.0137
same,cell viability (log2),"0.025 µM, library screen: screen2, EWS-FLI1 expression: low (doxycycline-induced shRNA knockdown)",-0.0126
same,cell viability (log2),[13],0.102
same,cell viability (log2),[14],0.0213
same,cell viability (log2),[17],0.153
same,cell viability (log2),[18],-0.00616
same,cell viability (log2),[15],0.0672
same,cell viability (log2),[16],0.107
same,cell viability (log2),[19],-0.0475
same,cell viability (log2),[20],0.0995
same,cell viability (log2),"25 µM, library screen: screen2, EWS-FLI1 expression: high (no doxycycline)",-3.5 (active)
same,cell viability (log2),"25 µM, library screen: screen2, EWS-FLI1 expression: low (doxycycline-induced shRNA knockdown)",-0.288 (active)
CCC(C)[C@H]1O[C@]2(C=C[C@@H]1C)C[C@@H]1C[C@@H](C/C=C(\C)[C@@H](O[C@H]3C[C@H](OC)[C@@H](O[C@H]4C[C@H](OC)[C@@H](O)[C@H](C)O4)[C@H](C)O3)[C@@H](C)/C=C/C=C3\CO[C@@H]4[C@H](O)C(C)=C[C@@H](C(=O)O1)[C@]34O)O2.CO[C@H]1C[C@H](O[C@H]2[C@H](C)O[C@@H](O[C@@H]3/C(C)=C/C[C@@H]4C[C@@H](C[C@]5(C=C[C@H](C)[C@@H](C(C)C)O5)O4)OC(=O)[C@@H]4C=C(C)[C@@H](O)[C@H]5OC/C(=C\C=C\[C@@H]3C)[C@]54O)C[C@@H]2OC)O[C@@H](C)[C@@H]1O (some centres not stated),cell viability (log2),[13],0.0422
same,cell viability (log2),[14],0.0818
same,cell viability (log2),[15],0.0639
same,cell viability (log2),[16],0.0892
Cn1cc(C2=C(c3cn(C4CCN(Cc5ccccn5)CC4)c4ccccc34)C(=O)NC2=O)c2ccccc21,cell viability (log2),[1],-0.105
same,cell viability (log2),[2],-0.0101
same,cell viability (log2),[3],-0.0168
same,cell viability (log2),[4],0.054
same,cell viability (log2),[5],-0.0718
same,cell viability (log2),[6],0.0485
same,cell viability (log2),[7],-0.024
same,cell viability (log2),[8],-0.0681
same,cell viability (log2),[9],0.0419
same,cell viability (log2),[10],0.0589
same,cell viability (log2),[11],-0.03
same,cell viability (log2),[12],0.0493
C=CCN1CCC23c4c5ccc(O)c4O[C@@H]2/C(=N/NC(=O)c2ccccc2)CCC3(O)[C@H]1C5 (some centres not stated),cell viability (log2),[17],0.0804
same,cell viability (log2),[18],0.0684
same,cell viability (log2),[19],0.0878
same,cell viability (log2),[20],0.0887
C[C@H]1CCC/C=C/[C@@H]2C[C@H](O)C[C@H]2[C@H](O)/C=C/C(=O)O1,cell viability (log2),[17],-0.127 (active)
same,cell viability (log2),[18],-0.561 (active)
same,cell viability (log2),[19],-3.76 (active)
same,cell viability (log2),[20],-3.56 (active)
CN1[C@@H]2CC[C@H]1CC(OC(=O)C(CO)c1ccccc1)C2 (some centres not stated),cell viability (log2),[1],-0.0138
same,cell viability (log2),[2],0.0399
same,cell viability (log2),[13],0.0603
same,cell viability (log2),[14],0.0968
same,cell viability (log2),[3],-0.021
same,cell viability (log2),[4],-0.00749
same,cell viability (log2),[5],-0.0329
same,cell viability (log2),[6],0.092
same,cell viability (log2),[15],0.15
same,cell viability (log2),[16],0.157
same,cell viability (log2),[7],-0.023
same,cell viability (log2),[8],-0.00135
same,cell viability (log2),[9],-0.0414
same,cell viability (log2),[10],-0.0331
same,cell viability (log2),[11],-0.025
same,cell viability (log2),[12],0.0734
